Measurements taken from PubChem BioAssay (NCI).
The panel holds about 79,000 compounds, 15% with a hit somewhere; the sample as a whole holds those more often. The source made the active and inactive calls. No stated cut-off is given here; in the data, active means growth inhibition above about 70%; inactive means the rest.

Experiments:
[1] = NCI Yeast Anticancer Drug Screen. Data for the rad50 strain (AID 155);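 further: 0% = growth of vehicle-only cultures of the same strain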; conditions: S. cerevisiae rad50 strain growth inhibition; at 50.0 µM; active compounds read high
Outline: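 Inhibition values express reduced yeast growth in compound-treated cultures relative to vehicle-treated controls.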

[2] = NCI Yeast Anticancer Drug Screen. Data for the mec2-1 strain (AID 157); conditions: S. cerevisiae mec2-1 strain, at 50.0 µM, active compounds read high
Outline: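 Test agents were screened against the mec2-1 yeast strain, with defined DNA repair or cell cycle alteration. Growth was scored as inhibition against vehicle-only controls.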

[3] = NCI Yeast Anticancer Drug Screen. Data for the sgs1 mgt1 strain (AID 161);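 further: 0% = growth of cultures given vehicle only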; conditions: S. cerevisiae sgs1 mgt1 strain, at 50.0 µM, active compounds read high
Outline: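 Test agents were incubated with a DNA-repair-mutant yeast strain. Growth was then read and compared against vehicle-treated controls.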

[4] = NCI Yeast Anticancer Drug Screen. Data for the cln2 rad14 strain (AID 165);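 further: 0% = growth equal to vehicle treated cultures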; conditions: S. cerevisiae cln2 rad14 strain, at 50.0 µM, active compounds read high
Outline: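 Growth of compound-exposed yeast (cln2 rad14 genotype) measured and expressed as inhibition relative to vehicle.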

[5] = NCI Yeast Anticancer Drug Screen. Data for the bub3 strain (AID 167); conditions: S. cerevisiae bub3 mutant strain, at 50.0 µM, active compounds read high
Outline: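 Steps: expose the mutant yeast strain to compound; grow alongside vehicle-treated cultures; measure growth; express inhibition against the vehicle cultures.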

[6] = NCI Yeast Anticancer Drug Screen. Data for the mlh1 rad18 strain (AID 175); conditions: S. cerevisiae mlh1 rad18 strain growth inhibition; at 50.0 µM; active compounds read high
Outline: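 In this whole-cell yeast screen, a strain with altered DNA damage repair is challenged with compound, and its growth is measured against matched vehicle-treated controls.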

Measured: growth inhibition

COC(=O)CC(NC(=O)OCc1ccccc1)C(=O)NCC(=O)NCC(=O)O (stereo unspecified)
inactive: [1] 15.8% | [2] 12.7% | [3] -5.65% | [4] 14.3% | [5] -4.7% | [6] 2.5%

O=C(OCC(OC(=O)c1ccccc1)C1CC(C(O)C2CCCCC2)C(=O)O1)c1ccccc1 (stereo unspecified)
inactive: [1] 5.25% | [2] 22.1% | [3] 45.9% | [4] 10.2% | [5] 22.2% | [6] 30.6%

COC(=O)C1(C)CCCC2(C)C3CCC(C(C)C)CC3CCC12 (stereo unspecified)
inactive: [1] 24.9% | [2] -12.8% | [3] 20.1% | [4] -12.6% | [5] -5.9% | [6] 8.65%

CC1(C)OC2OC(C3COS(=O)O3)C(Cl)C2O1 (stereo unspecified)
inactive: [1] -2% | [2] 2.45% | [3] -1.4% | [4] -48.8% | [5] -0.7% | [6] 8.6%

CC(C)=CC1C(COC(=O)c2ccccc2Cl)C1(C)C (stereo unspecified)
inactive: [1] 1% | [2] -8.3% | [3] -2.9% | [4] -27.9% | [5] -12.4% | [6] 18.8%

COc1cc2c3c(c1OC)-c1[nH]c4ccccc4c1C1CCCN(CC2)C31 (stereo unspecified)
inactive: [1] -54.9% | [2] -19.9% | [3] -20.4% | [4] -29.9% | [5] -16.4% | [6] -11.7%

Clc1cccc(-c2sc(-c3ccsc3)cc2Cc2ccsc2)c1
inactive: [1] -21.2% | [2] -20.1% | [3] -22.1% | [4] -28.6% | [5] -24.1% | [6] 2.1%

NC(=O)C1C2CC3C(C2)C31 (stereo unspecified)
inactive: [1] 2.9% | [2] 11.2% | [3] -1% | [4] -1% | [5] 3.4% | [6] 4.95%

CCOc1ccccc1C(=O)O
inactive: [1] 13.2% | [2] 6% | [3] 14.2% | [4] 11.4% | [5] -12.1% | [6] 11.4%

CCCCCP(=O)(CCCCC)C1CCCC1
inactive: [1] -0.6% | [2] 11.2% | [3] -2.3% | [4] 1.75% | [5] 49.1% | [6] -0.65%

Cc1ccc(C2(c3ccccc3)c3ccccc3C(=O)N2c2ccccc2)cc1 (stereo unspecified)
active: [1] 97% | [2] 97.6% | [3] 97.7% | [4] 95% | [5] 97.2% | [6] 96.9%

CCC(C(O)c1ccccc1)[N+](=O)[O-] (stereo unspecified)
inactive: [1] 54.8% | [2] 31.3% | [3] 9.5% | [4] -8.75% | [5] -11.1% | [6] 10.3%

COc1ccc(C(O)Cc2cc(=O)cc(-c3ccccc3)[nH]2)cc1 (stereo unspecified)
inactive: [1] 2.2% | [2] -4.95% | [3] 2.2% | [4] -40.3% | [5] 9.85% | [6] -1.4%

CCC(C)C(=O)OC1C(=O)OC2CC3C(C)=CC(=O)C(O)C3(C)C3C4(O)OCC23C1C(C)C4O (stereo unspecified)
active: [1] 90.3% | [2] 93% | [3] 90% | [4] 91.3% | [5] 90.6% | [6] 92.1%

CC(C)NC(=O)Nc1cccc(Cl)c1
inactive: [1] 0.75% | [2] 7.2% | [3] 17.7% | [4] -18.8% | [5] -23.2% | [6] -1%

CCOC(=O)C1CC(=O)C2/C(=C(\O)c3ccccc3)C=C([N+](=O)[O-])C1C2[N+](=O)[O-] (stereo unspecified)
inactive: [1] 3% | [2] 3.65% | [3] -13.6% | [4] -1.25% | [5] 3.6% | [6] -1.2%

Cc1nc2ccccc2c(=O)n1C
inactive: [1] -7.5% | [2] -17.9% | [3] 10.7% | [4] 2.35% | [5] -5.4% | [6] 3.95%

CCCCNC(=S)/N=C/c1c(O)cc(C)oc1=O
inactive: [1] -16.6% | [2] -25.9% | [3] -24.1% | [4] 2.25% | [5] -14.6% | [6] 2.75%

CNc1ccc(C(=O)N(C(=O)NC2CCCCC2)C2CCCCC2)cc1
inactive: [1] -6.65% | [2] -5.6% | [3] 4.7% | [4] -6.85% | [5] -1.95% | [6] 5.15%

Cc1ccc(/C=N/NC(=O)Cc2cccc3ccccc23)cc1
inactive: [1] -1.75% | [2] 13.4% | [3] 32.9% | [4] -10.9% | [5] 17.1% | [6] 21.1%

CO/N=C1\CC(NC(=O)CNC(=O)OC(C)(C)C)c2ccsc21 (stereo unspecified)
inactive: [1] 1.45% | [2] 5.9% | [3] 6.6% | [4] 4.3% | [5] -1.7% | [6] 28.4%

CC(=O)OCC1(C)NC(=O)c2ccccc2O1 (stereo unspecified)
inactive: [1] 8.2% | [2] 20.2% | [3] 6.9% | [4] 8.15% | [5] 9.7% | [6] 22.4%

CCCC(/C(C)=N/NC(N)=O)C1CCCCC1 (stereo unspecified)
inactive: [1] 14.2% | [2] 7.45% | [3] -2.6% | [4] 1% | [5] -5.1% | [6] 2%

C/C(=N/Nc1ccc([N+](=O)[O-])cc1[N+](=O)[O-])C(CC(C(=O)Nc1ccccc1C)/C(C)=N\Nc1ccc([N+](=O)[O-])cc1[N+](=O)[O-])C(=O)Nc1ccccc1C (stereo unspecified)
inactive: [1] 18.4% | [2] 25.9% | [3] 4.9% | [4] 10.3% | [5] 8.75% | [6] 43.6%

O=C(/C=C(\O)C(=O)O)/C=C(\O)c1ccc(Cl)cc1
inactive: [1] -15.7% | [2] 0.7% | [3] -27.4% | [4] -10.4% | [5] -23.8% | [6] -31.5%

COc1cc(/C=C(\C#N)c2ccccc2)cc(OC)c1
inactive: [1] 43.8% | [2] -13.5% | [3] -9.6% | [4] -9.8% | [5] 17.4% | [6] -28.9%

O=C(O)c1ccc(/C=N/NC(=O)C(O)(c2ccccc2)c2ccccc2)cc1
inactive: [1] 8.3% | [2] -21.9% | [3] -18.9% | [4] 11.7% | [5] -10.4% | [6] -9.65%

c1ccc2c(c1)nnn2CN1CCOCC1
inactive: [1] -6.3% | [2] 17.1% | [3] -26.6% | [4] -22.9% | [5] 3.15% | [6] 5.7%

CCCC(=O)Oc1ccc(C(C)(C)C)cc1
inactive: [1] 38.7% | [2] 6.75% | [3] 15.2% | [4] 10.8% | [5] 20.4% | [6] 5.5%

Cc1cc(=O)[nH]cn1
inactive: [1] 0.25% | [2] 6.2% | [3] -7.2% | [4] 7.45% | [5] 19.8% | [6] -4.9%

CCOP(=O)(CCP(=O)(CCP(=O)(OCC)OCC)CCP(=O)(OCC)OCC)OCC
inactive: [1] -8.05% | [2] 2.5% | [3] -8.05% | [4] -30.2% | [5] -1.55% | [6] -9.2%

NC(=S)N/N=C(\c1ccccc1)c1cccc2ccccc12
inactive: [1] 5.1% | [2] 50.7% | [3] 59% | [4] -35.3% | [5] 58.5% | [6] 33.5%

COc1cc(/C=C2\C(=O)N(C(=O)c3ccc(NC(C)=O)cc3)N=C2C)ccc1O
inactive: [1] -44.7% | [2] -41.1% | [3] -68.8% | [4] -40.4% | [5] -51% | [6] -64%

CC(=O)OCCn1c(Cc2ccc(C)cc2)nn(C(C)=O)c1=O
inactive: [1] 16.6% | [2] 5.5% | [3] 11.8% | [4] 3.4% | [5] 5.9% | [6] -0.95%

CCOC(=O)Nc1ccc2c(c1Cl)C(=O)c1ccccc1C2=O
inactive: [1] -6.85% | [2] -18.1% | [3] -0.2% | [4] 5.65% | [5] 14.3% | [6] -15.6%

COc1ccc(CN2CCCN(Cc3ccc(OC)cc3)C2c2ccc([N+](=O)[O-])cc2)cc1
inactive: [1] -0.3% | [2] 14.8% | [3] 12.8% | [4] -18.7% | [5] 32.9% | [6] -16.6%

NS(=O)(=O)N1CN(S(N)(=O)=O)CN(S(N)(=O)=O)C1
inactive: [1] -3.4% | [2] 4.1% | [3] 2.65% | [4] -18.6% | [5] 9.75% | [6] 13.4%

C=CS(=O)(=O)c1ccc(Nc2cc(S(=O)(=O)O)c(N)c3c2C(=O)c2ccccc2C3=O)cc1
inactive: [1] -20.2% | [2] -30.9% | [3] -4.1% | [4] 2.9% | [5] -19.3% | [6] -36.1%

O=C(CCCCCCCCC(=O)c1ccc2ccccc2c1O)c1ccc2ccccc2c1O
inactive: [1] -24.4% | [2] -22.1% | [3] -12.8% | [4] 15% | [5] -10.4% | [6] -11.8%

Cc1cccc(O)c1C(=O)O
inactive: [1] -8.15% | [2] -12% | [3] -15.6% | [4] -9.45% | [5] 9.05% | [6] -0.25%

N#CCCOCCN1CCN(c2cccc(Cl)c2)CC1
inactive: [1] 9.85% | [2] -7.8% | [3] 12% | [4] -2.6% | [5] 51.6% | [6] 23.1%
